One experiment can be described thus: PubChem AID 1714.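 Further: raw slope of fluorescence over initial fluorescence between 10 and 20 s after thallium.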 The settings on record: HEK293-KCC2 + bumetanide/ouabain, thallium flux FluoZin2; at 10 µM; stronger effect = higher value.
Experiment [1] has as its target Solute carrier family 12 member 5 (Homo sapiens) (UniProt Q9H2X9). Description: KCC2 modulators without ouabain present, confirmation, cell-based, HEK293 KCC2, thallium flux, FluoZin2, secondary assay 2 (AID 1715;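 active means thallium flux slope more than 3 SD above or below the plate's solvent-only control mean, mostly below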;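 further: raw slope with 0.1% DMSO as baseline and bumetanide as block control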). To be noted: HEK293-KCC2, thallium flux FluoZin2 fluorescence; at 10 µM; actives lie on both sides; F/F0 rise rate, 10–20 s post-thallium.
Experiment [2] can be described thus: thallium flux modulation in parental HEK cells, confirmation, counter-screen for KCC2 modulator project, cell-based, counterscreen 1 (AID 1716;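 active means thallium flux rate significantly above the same plate's solvent-only control wells, beyond their mean plus 3 SD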). To be noted: HEK293 parental cells, thallium flux FluoZin2, ouabain; at 10 µM; baseline-ratio fluorescence slope, 10–20 s after thallium. Background: A counterscreen serves to expose hits that act by an unwanted route or on another target.

The nature of experiment [3]: native HEK Tl+ uptake effects, second counter-screen – HEK cells, counterscreen 2, counter-screen for KCC2 modulator project, confirmation (AID 1718;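 active means thallium flux slope above the same plate's solvent-control mean plus 3 SD in both duplicate wells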;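 further: run without ouabain in cells lacking the KCC2 cotransporter; slope of fluorescence scaled to its starting value between 10 and 20 s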). To be noted: HEK293 parental, thallium flux FluoZin-2 fluorescence slope; at 10 µM.
The target in experiment [4] is Solute carrier family 12 member 5 (Homo sapiens) (UniProt Q9H2X9). Nature of the experiment: KCC2 inhibitors and activators, ouabain retest, confirmation, HEK-KCC2 cells (AID 1717;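 active means thallium flux slope beyond 3 SD from same-plate DMSO control mean in most replicates, usually higher, sometimes lower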;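 further: slope of initial-normalized fluorescence between seconds 10 and 20 after thallium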). The settings on record: HEK293-KCC2, thallium flux FluoZin2 fluorescence, at 10 µM, bidirectional: low = inhibitor, high = activator.
Solute carrier family 12 member 5 (Homo sapiens), sequence (Q9H2X9 whole entry, looked up): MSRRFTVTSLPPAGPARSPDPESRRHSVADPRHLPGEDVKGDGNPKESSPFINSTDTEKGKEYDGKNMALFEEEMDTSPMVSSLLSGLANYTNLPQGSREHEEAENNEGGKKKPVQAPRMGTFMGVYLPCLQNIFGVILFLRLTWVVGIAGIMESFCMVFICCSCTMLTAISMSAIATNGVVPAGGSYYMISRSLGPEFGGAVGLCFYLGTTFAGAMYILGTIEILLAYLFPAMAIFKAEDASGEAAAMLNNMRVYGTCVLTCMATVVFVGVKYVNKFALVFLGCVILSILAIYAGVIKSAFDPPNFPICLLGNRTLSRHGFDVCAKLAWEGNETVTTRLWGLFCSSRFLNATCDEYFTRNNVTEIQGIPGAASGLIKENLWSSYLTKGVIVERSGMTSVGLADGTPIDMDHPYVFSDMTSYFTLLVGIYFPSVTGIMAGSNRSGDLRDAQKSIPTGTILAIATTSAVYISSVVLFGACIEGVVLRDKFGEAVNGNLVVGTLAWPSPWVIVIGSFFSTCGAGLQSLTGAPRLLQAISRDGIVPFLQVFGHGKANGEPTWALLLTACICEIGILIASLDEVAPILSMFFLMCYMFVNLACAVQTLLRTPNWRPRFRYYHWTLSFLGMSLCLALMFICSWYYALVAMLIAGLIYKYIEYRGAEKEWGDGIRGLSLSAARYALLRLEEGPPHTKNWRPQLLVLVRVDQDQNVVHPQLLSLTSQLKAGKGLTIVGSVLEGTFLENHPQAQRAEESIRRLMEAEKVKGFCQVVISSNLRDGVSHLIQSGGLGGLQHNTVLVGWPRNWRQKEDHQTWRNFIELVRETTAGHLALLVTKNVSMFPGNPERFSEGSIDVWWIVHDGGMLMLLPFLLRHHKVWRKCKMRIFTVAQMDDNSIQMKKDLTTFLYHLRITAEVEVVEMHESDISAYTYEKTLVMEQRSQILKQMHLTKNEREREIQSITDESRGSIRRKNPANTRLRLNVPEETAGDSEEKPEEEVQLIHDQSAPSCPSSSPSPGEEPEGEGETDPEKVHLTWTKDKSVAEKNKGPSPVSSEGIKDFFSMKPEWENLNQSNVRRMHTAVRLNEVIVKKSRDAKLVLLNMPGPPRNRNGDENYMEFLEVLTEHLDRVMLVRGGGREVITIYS
Experiment [5] is described as follows: inhibitors of TNFa-induced NFkB p65 translocation, primary screen, imaging, HUVEC, MLSMR starter and 10KST1 sets (AID 438;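 active means inhibition above 20% together with a positive visual image hit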;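 further: compound added about 3h40 before a 20 min TNFalpha stimulation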;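 on inhibition: signal is the nuclear over cytoplasmic p65 intensity ratio per well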). To be noted: HUVEC TNFa-induced p65 nuclear translocation; cell count: measured here: nuclei count (cytotoxicity indicator), at 2.08 µM; inhibition: at 2 µM, stronger effect = higher value, 0% TNFa-plus-vehicle, 100% no-TNFa wells.
Experiment [6] is described as follows: inhibitors of mutant huntingtin aggregation, primary screen, imaging, exon1htt(103Q)mCFP cells, high-content imaging (AID 483;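 active means visual image review flags a hit and inhibition of aggregation exceeds 20%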;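 further: compound exposure lasted 3 days before fixation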;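 on nuclei count: percent of the per-plate median nuclei count of sample wells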). To be noted: exon1htt(103Q)mCFP cell line, aggregate imaging, at 2 µM; inhibition of aggregation: stronger effect = higher value; nuclei count: measured here: cell count, toxicity.
Experiment [7] in a line: inhibitors of E-selectin induction by TNFa, primary screen, imaging, HUVEC, immunofluorescence, MLSMR starter and 10KST1 sets (AID 487;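 active means visually confirmed hit in the image check and inhibition above 20%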;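 on inhibition: signal is fraction of cell area covered by stained E-selectin grains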;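 on nuclei count: 100% = median nuclei count of all wells on the same plate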). To be noted: HUVEC TNFalpha-induced E-selectin immunofluorescence imaging, at 2 µM; inhibition: stronger effect = higher value; nuclei count: measured here: cell number, toxicity.
Experiment [8] can be described thus: DUSP6 inhibitors restoring Erk phosphorylation by chemical complementation, primary imaging in DUSP6-transfected HeLa (AID 609;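 active means compounds giving at least 50% inhibition in the cell-based MKP-3 phosphatase rescue imaging test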;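 on inhibition: phospho-Erk level distribution per well compared with pooled transfected vehicle control wells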). To be noted: HeLa MKP-3 transfected, phospho-Erk imaging KS statistic, at 10 µM, cells stimulated with TPA for 15 min.
Experiment [9] has as its target Dual specificity protein phosphatase 6 (Homo sapiens) (UniProt Q16828). Described as above. To be noted: HeLa MKP-3 transfected, phospho-Erk imaging KS statistic; at 10 µM; stronger effect = higher value; cells stimulated with TPA for 15 min.
For experiment [10], the target named is Voltage-gated potassium channel subunit beta-2 (Rattus norvegicus) (UniProt P62483). Description: KvBeta enzyme negative modulators, primary screen, biochemical, NADPH fluorescence (AID 622;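 active means fluorescence slope higher than the sample average by over 3 SD, cut at about -0.22 in these data, passing the limit was not always enough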;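 further: slope of raw intensity against log time taken from 70 to 1610 s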). To be noted: recombinant KvBeta, 4-cyanobenzaldehyde reduction, at 10 µM, stronger effect = higher value.
Voltage-gated potassium channel subunit beta-2 (Rattus norvegicus), sequence (P62483 whole entry, looked up): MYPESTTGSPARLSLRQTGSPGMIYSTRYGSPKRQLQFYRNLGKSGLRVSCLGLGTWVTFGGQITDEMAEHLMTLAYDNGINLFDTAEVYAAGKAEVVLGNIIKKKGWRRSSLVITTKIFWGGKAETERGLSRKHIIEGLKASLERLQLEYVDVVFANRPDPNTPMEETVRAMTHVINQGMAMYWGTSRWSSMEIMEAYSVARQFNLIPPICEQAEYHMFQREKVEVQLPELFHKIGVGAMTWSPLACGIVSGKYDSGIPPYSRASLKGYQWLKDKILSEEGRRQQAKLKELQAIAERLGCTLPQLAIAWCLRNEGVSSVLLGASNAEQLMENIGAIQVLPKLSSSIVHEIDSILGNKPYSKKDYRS
The target is the same in experiment [11]. Description: KvBeta positive modulators, primary screen, biochemical, NADPH fluorescence (AID 623;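 active means NADPH fluorescence slope more negative than the mean of all samples by about 3 SD, 99.7% confidence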;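 further: fluorescence intensity change per second fitted from 20 to 320 s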). To be noted: Recombinant KvBeta, NADPH fluorescence decrease slope, 10 min; at 10 µM; stronger effect = lower value.
The target of experiment [12] is Alpha-2C adrenergic receptor (Homo sapiens) (UniProt P18825). Description: modulators of alpha2C/GIRK thallium flux, primary screen, cell-based, HEK293 alpha2C/GIRK1/2 (AID 624;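 active means fluorescence slope after compound addition differing from the mean of all screened samples at 99.7% confidence, in either direction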;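 further: slope of fluorescence ratio to pre-addition baseline per second over 15 to 24 s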). To be noted: thallium flux BTC fluorescence, at 10 µM, actives lie on both sides.
Alpha-2C adrenergic receptor (Homo sapiens), sequence (P18825 whole entry, looked up): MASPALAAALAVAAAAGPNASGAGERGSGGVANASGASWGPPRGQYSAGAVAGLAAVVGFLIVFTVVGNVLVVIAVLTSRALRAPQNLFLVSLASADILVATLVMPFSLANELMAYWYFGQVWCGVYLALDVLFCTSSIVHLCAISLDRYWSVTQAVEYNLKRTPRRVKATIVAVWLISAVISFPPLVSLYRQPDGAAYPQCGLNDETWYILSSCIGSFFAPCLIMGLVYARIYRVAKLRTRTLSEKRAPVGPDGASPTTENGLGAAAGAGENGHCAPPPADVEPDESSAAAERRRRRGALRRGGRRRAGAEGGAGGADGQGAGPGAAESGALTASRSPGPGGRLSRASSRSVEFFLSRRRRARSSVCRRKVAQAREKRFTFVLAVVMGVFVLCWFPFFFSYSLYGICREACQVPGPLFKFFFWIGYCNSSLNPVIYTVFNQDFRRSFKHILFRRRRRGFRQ
Experiment [13] in a line: inhibitors of Chlamydomonas gravitaxis, primary screen, whole organism, Chlamydomonas reinhardtii, WT vs cilia-less mutant, absorbance, 96-well (AID 463189).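 Further: 0% = wild type cc124 cells in DMSO and 100% = ciliumless bld1 mutant cells.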 To be noted: OD600 absorbance, 2 days, at 10 µM, stronger effect = higher value.
Experiment [14] in a line: inhibitors of Sendai virus-induced IRF3 signaling, primary screen, TLR/RLR signaling modifier project, cell-based, Sendai virus stimulus, luciferase, 10K MLSCN set (AID 602276;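 active means inhibition at or above 50% at 10 µM; inactive means inhibition below 50%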;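 further: firefly luciferase from ISG56 promoter only with Renilla not read in this screen; 0% = Sendai virus plus DMSO and 100% = medium plus DMSO without virus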). To be noted: HEK293 RL24 IRF3 luciferase reporter, at 10 µM, stronger effect = higher value. On the technique in general: A reporter such as luciferase makes a cellular process visible.
Experiment [15] in a line: inhibitors of poly I:C-induced TLR3 signaling, primary screen, cell-based, poly I:C stimulus, luciferase, 10K MLSCN set (AID 602277;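 active means inhibition of the reporter signal at or above 50%; inactive means inhibition below 50%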). The settings on record: HEK293-TLR3 RL24 IRF3 luciferase reporter, at 10 µM, stronger effect = higher value.
Experiment [16] has as its target Muscarinic acetylcholine receptor M4 (Homo sapiens) (UniProt P08173). Nature of the experiment: compounds altering M4/GIRK thallium flux, either direction, primary screen, M4 allosteric agonist project, cell-based, HEK293 M4/GIRK, BTC-AM (AID 625;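 active means fluorescence slope after compound addition differing from the mean of all tested samples at 99.7% confidence, mostly higher but some lower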;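 further: thallium influx through GIRK channels coupled to M4 in HEK293 cells with BTC-AM dye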). To be noted: at 10 µM, actives lie on both sides.
Experiment [17] can be described thus: inhibitors of larval lipid processing in zebrafish, primary screen, whole organism, PED6 fluorescence, gall bladder and intestine (AID 686;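 active means a full or partial loss of lipid-probe fluorescence in the fish gall bladder, intestine or both, judged by eye; inactive means no fluorescence loss, or compound toxic to the fish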;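 further: larvae 5 to 7 days old with five fish per well; signal comes from phospholipase A2 cleavage of quenched PED6 carried via bile; overnight exposure to compound and PED6 before scoring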). To be noted: Zebrafish larvae PED6 lipid processing, fluorescence scoring; screened at 20 µM (by protocol).
Setting [18] is: measured here: cell density z-score.
The mark [19] stands for this setting: measured here: nuclear c-Myc green intensity z-score.
[20] abbreviates: measured here: nuclear pErk red intensity z-score, stronger effect = higher value.

The structures appear in SMILES notation. Values joined by “and” are separate entries in the source; they are usually repeats but may differ in a detail not shown here. Equal entries are not always repeated. The list shows a part of the results. Results filed as inconclusive are left out. Active and inactive are the calls of the source.

Muscarinic acetylcholine receptor M4 (Homo sapiens), sequence (P08173 whole entry, looked up): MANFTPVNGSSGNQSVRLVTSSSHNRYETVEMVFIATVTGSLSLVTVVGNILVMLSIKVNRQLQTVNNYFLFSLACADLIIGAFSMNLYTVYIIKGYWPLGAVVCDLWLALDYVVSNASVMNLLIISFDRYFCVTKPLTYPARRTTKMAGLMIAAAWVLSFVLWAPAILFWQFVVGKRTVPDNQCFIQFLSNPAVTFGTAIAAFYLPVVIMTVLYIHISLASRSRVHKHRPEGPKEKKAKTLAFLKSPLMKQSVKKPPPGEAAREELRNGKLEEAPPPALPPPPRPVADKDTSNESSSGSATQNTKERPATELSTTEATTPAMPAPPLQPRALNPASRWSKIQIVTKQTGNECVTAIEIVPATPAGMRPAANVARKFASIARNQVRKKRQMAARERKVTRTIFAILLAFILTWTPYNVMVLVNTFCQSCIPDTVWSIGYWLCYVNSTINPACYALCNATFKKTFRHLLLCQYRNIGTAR
Dual specificity protein phosphatase 6 (Homo sapiens), sequence (Q16828 whole entry, looked up): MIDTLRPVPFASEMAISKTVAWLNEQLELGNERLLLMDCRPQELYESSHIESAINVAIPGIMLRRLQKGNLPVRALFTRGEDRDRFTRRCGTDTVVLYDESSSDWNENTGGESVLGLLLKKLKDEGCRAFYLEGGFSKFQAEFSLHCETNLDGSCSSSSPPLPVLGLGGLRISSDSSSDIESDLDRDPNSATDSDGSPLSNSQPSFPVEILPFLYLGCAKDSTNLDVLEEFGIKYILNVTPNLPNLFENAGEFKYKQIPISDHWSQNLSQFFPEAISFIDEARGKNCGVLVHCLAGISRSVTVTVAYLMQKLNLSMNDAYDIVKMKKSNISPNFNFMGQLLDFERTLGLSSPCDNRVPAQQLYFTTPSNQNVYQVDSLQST

For `C/C(=C\C(=O)c1ccc(Br)cc1)N1CCCCC1`, the normalized thallium flux in the experiment “PubChem AID 1714” is 0.0396 (active); in [1] it was 0.0283 (inactive). The thallium flux rate (normalised fluorescence) in experiment [2] was 0.0152 (active). For the same molecule, in experiment [3], the thallium flux slope is 0.0111 (active).

For the molecule `CC(C)CNC(=S)NC(=O)c1ccc(Cl)cc1`, the normalized thallium flux in the experiment “PubChem AID 1714” is 0.0714 (active); in [1], 0.0638 (active). The thallium flux rate (normalised fluorescence) in experiment [2] is 0.0685 (active). Also, the raw Tl+ flux slope (below DMSO = inhibition, above = activation) in [4] was 0.0663 (active). The thallium flux slope in experiment [3] was 0.0594 (active).

Take `CC1CC(C)(C)n2c(O)c(N=NC(N)=S)c3cccc1c32` (stereo not given): the results for the normalized thallium flux (in the experiment “PubChem AID 1714”; in [1]) were 0.0259 (active) and 0.0382 (inactive), respectively. Besides, in experiment [4], the raw Tl+ flux slope (below DMSO = inhibition, above = activation) is 0.0373 (active).

As for `CCN(CC)C(=O)c1ccc(O)c(OC)c1`, the cell count in [5] stood at 502. Also, the inhibition was -11.1% (inactive) in [5]; -54.9% (inactive) in experiment [7]; 8% (inactive) in experiment [9]; 4.81% (inactive) and 9.44% (inactive) in experiment [13]; -6.3% (inactive) in experiment [14]; 27.6% (inactive) in experiment [15]. The inhibition of aggregation in [6] is 8.7% (inactive). In addition, the nuclei count turned out to be 92.4% in experiment [6] and 125% in experiment [7]. For the same molecule, the z-score in experiment [8] (setting [18]) was 0.597; in experiment [8] (setting [19]), 0.258; in experiment [8] (setting [20]) it was -0.513. Also, the fluorescence slope in [10] is -0.5 (inactive). Moreover, the NADPH fluorescence slope in experiment [11] was -7.4e-05 (inactive). The slope in experiment [12] was 0.00537 (inactive).

As for `C/C(=N\NC(=S)NC1CCCCC1)c1ccc(C)o1`, the normalized thallium flux in “PubChem AID 1714” was 0.0335 (active); in experiment [1] it was 0.0359 (inactive). The thallium flux rate (normalised fluorescence) in experiment [2] is 0.017 (active). Also, the raw Tl+ flux slope (below DMSO = inhibition, above = activation) in experiment [4] is 0.0406 (active).

`C=C(C)C1Cc2c(C)nn(-c3nc(C)cc(C)n3)c2C1` (stereo not given): in experiment [5], the cell count came out at 462. In addition, the inhibition in experiment [5] was -2.7% (inactive); in experiment [7] it was -50.5% (inactive); in experiment [9], 1.98% (inactive); in experiment [13], 51.6% (active); in [14] it was 11.3% (inactive); in experiment [15], 16.4% (inactive). For the same molecule, the inhibition of aggregation in experiment [6] is 5% (inactive). The nuclei count was determined as 84.7% in [6] and 121% in experiment [7]. The z-score in experiment [8] (setting [18]) was found to be 0.411; in [8] (setting [19]) it was 1.2; in [8] (setting [20]) it was 0.938. Moreover, the fluorescence slope is -0.396 (inactive) in [10] and 0.00615 (inactive) in [16]. The NADPH fluorescence slope in experiment [11] was -3.5e-05 (inactive). Moreover, in experiment [12], the slope is 0.00521 (inactive). Further, the molecule was classed as inactive in experiment [17].

On to `COc1ccc(CNc2oc(COc3ccccc3Cl)nc2C#N)cc1`, for which the cell count in experiment [5] amounted to 436. Moreover, the inhibition in experiment [5] is -2.2% (inactive); in experiment [7] it was -70.3% (inactive); in [9], 3.5% (inactive); in experiment [13] it was 31.6% (inactive); in [14] it was 7.08% (inactive); in experiment [15], 6.46% (inactive). Also, the inhibition of aggregation in experiment [6] was 21.3% (inactive). Also, the nuclei count worked out at 81.6% in [6] and 126% in experiment [7]. Besides, the z-score in experiment [8] (setting [18]) was -0.4; in experiment [8] (setting [19]), 0.197; in experiment [8] (setting [20]) it was -0.0244. In addition, the fluorescence slope in [10] is -0.551 (inactive); in experiment [16], 0.0036 (inactive). Also, the NADPH fluorescence slope in experiment [11] is -9.3e-05 (inactive). Moreover, the slope in experiment [12] is 0.00797 (inactive).

On to `Cc1c(NC(=O)c2coc(=O)c(Br)c2)c(=O)n(-c2ccccc2)n1C`, for which, in experiment [5], the cell count amounted to 620. For the same molecule, the inhibition in [5] is 1.7% (inactive); in [7] it was 4% (inactive); in experiment [9], 20.3% (inactive); in [13], 14% (inactive); in [14], -5.82% (inactive); in experiment [15], 56.8% (active). Also, the inhibition of aggregation in [6] was 3.9% (inactive). In addition, the results for the nuclei count in experiment [6] and in experiment [7] were 101% and 113%, respectively. Moreover, the z-score in experiment [8] (setting [18]) is -0.496; in experiment [8] (setting [19]), 0.153; in experiment [8] (setting [20]), -1.2. The fluorescence slope was -0.46 (inactive) in [10] and 0.00586 (inactive) in experiment [16]. In addition, in [11], the NADPH fluorescence slope was -2.1e-05 (inactive). For the same molecule, the slope in experiment [12] is 0.0067 (inactive). Besides, in experiment [17], the call was inactive.

As usually defined, the inhibition is the drop in the measured response relative to a control, in per cent.
